aSyn UTR act: Activators working through SNCA 5'UTR binding (MLPCN); alpha-synuclein 5'UTR reporter, activators screen; hit rate 7.1% among 300,000; activity score, % (tested at 7.5 µM), hits read low; AID 1814; in the data active = activity score below about -60%
An asterisk follows results filed as active. The list is a sample of the results.

SMILES	aSyn UTR act
Oc1c(CN2CCN(c3ccccn3)CC2)cc(Cl)c2cccnc12	92
O=C(c1cccc(COc2ccc(Cl)cc2Cl)c1)N1CCN(c2ccccn2)CC1	-164*
O=C(Nc1nc2ccccc2[nH]1)c1ccc(Br)o1	-132*
COc1ccc(-c2csc(Nc3ncccc3C)n2)cc1OC	-172*
CCCCC(=O)NC(c1ccccc1OC)c1ccc2cccnc2c1O (stereo unspecified)	101
CCCNC(=O)C(=O)Nc1ccc2c(c1)N(S(=O)(=O)c1cccs1)CCC2	-79*
CCC(C)NC(=S)Nc1ccc2nc(N3CCN(CC)CC3)cc(C)c2c1 (stereo unspecified)	-95*
C/C(=N/NC(=O)c1ccc(Br)o1)c1cccs1	-73*
O=S(=O)(/N=C(/Nc1ccccc1)c1ccccc1O)c1ccccc1	-79*
S=C1NC(c2ccccc2)=NCN1c1ccccc1	-66*
O=C(CCl)Oc1ccc2occ(C(=O)c3cccs3)c2c1	-193*
Cc1cccc(/C=C/c2nc3ccccc3c(=O)[nH]2)c1	-94*
NC(=O)c1ccsc1NC(=O)c1ccc(S(=O)(=O)N2CCCC2)cc1	-103*
Cc1cccc(C(=O)CC(=O)c2cc(Cl)ccc2O)c1	64
Cc1occc1C(=O)Nc1cc(C(C)(C)C)on1	-101*
O=c1oc2ccc(Cl)cc2cc1-c1ccccc1	-70*
Cc1ccc(NCc2nc3ccccc3n2C)cc1	-111*
O=[n+]1cc(-c2cc3ccccc3o2)n([O-])c2c1CCCC2	-91*
COc1ccc2c(C)nc(Nc3nc(C)c(C)c(=O)[nH]3)nc2c1	103
O=C(Nc1cccc(-c2nc3ccccc3s2)c1)c1cccs1	-63*
CCOC(=O)c1cnn(-c2ccc(C(C)C)cc2)c1NC(=O)C1CCC1	-81*
CC1CCc2c(C(=O)NCc3ccccn3)csc2C1 (stereo unspecified)	-84*
CC(=O)Oc1ccc2occ(-c3ccccc3)c2c1	-137*
c1ccc(CCNc2nc(-c3ccncc3)cs2)cc1	-114*
NS(=O)(=O)c1ccc2nc(NC(=O)Nc3ccc(F)cc3)sc2c1	-98*
SMILES	aSyn UTR act
N/C(=N\OC(=O)COc1ccc2ccccc2c1Br)c1ccccn1	-107*
Cc1ccc(C)c(-c2nc3ccc(N)cc3[nH]2)c1	-64*
N#Cc1ccc(NC(=O)Nc2ccc(Oc3ccc(NC(=O)Nc4ccc(C#N)cc4)cc3)cc2)cc1	74
Fc1cccc(Cl)c1CSc1nnc(-c2ccncc2)o1	-109*
Cc1cc(C(=O)N/N=C/c2cc(N=Nc3ccccc3)ccc2O)n[nH]1	66
CC1(C(=O)OCC(=O)Nc2ccc3ccccc3c2)CC1(Cl)Cl (stereo unspecified)	-78*
O=C(CCc1nnc(C2(c3ccc(Cl)cc3)CCC2)o1)N1CCCC1	-72*
COc1ccc(NC(=O)c2ccccn2)cc1OC	-88*
Cc1cc(/C=C2\Cc3ccccc3C2=O)c(C)n1-c1ccccc1	52
Cc1ccc(Nc2nnc(-c3ccc4c(c3)OCO4)o2)c(C)c1	-93*
c1ccc(CCNc2ncnc3nc[nH]c23)cc1	-113*
COc1ccc(-c2c(C)nc3c(-c4ccccn4)cnn3c2N)cc1	-181*
COc1cccc(OCCOc2ccccc2[N+](=O)[O-])c1	-155*
Cc1ccc(-c2csc(N)n2)s1	-71*
C#CCOc1ccc(C2C3=C(COC3=O)Nc3cc4c(cc32)OCO4)cc1OC (stereo unspecified)	132
Cc1cccc(C(=O)Oc2ccc(/C=N/O)cc2)c1	-72*
COc1ccc(NC(=O)/C=C/c2cccc(F)c2)cn1	-196*
Cc1ccc(NC(=O)c2ccc3snnc3c2)cc1C	-165*
O=c1sc(N2CCN(c3ccc(F)cc3)CC2)nc2ccsc12	-179*
COC(=O)c1ccc(NN=Nc2ccc(C)cc2)cc1	-173*
O=C(Nc1ccc(Br)cc1)c1ccccc1Br	-200*
O=C(CSc1ccccc1)Nc1ccc(-c2nc3ccccc3[nH]2)cc1	-171*
COC(=O)c1c(C)[nH]c(C(=O)/C=C/c2ccccc2F)c1C	-245*
O=C(Cc1cccs1)NCc1ccc2c(c1)OCO2	-65*
COc1ccc(NC(=O)CSc2nc(N)c(C(=O)Nc3ccc(N(C)C)cc3)s2)cc1	-66*
SMILES	aSyn UTR act
Cc1ccc(NC(=O)c2cc(C)on2)cc1	-96*
Nn1c(SCc2c(F)cccc2F)nnc1-c1ccccn1	-159*
Cc1cccc(NC(=S)NNC(=O)c2ccc3c(c2)OCO3)c1	-211*
Cc1ccc(-c2csc(NC(=O)CSC3=NCCS3)n2)cc1	-99*
COc1ccc(N/C=C/C(=O)c2ccc(Cl)cc2)cc1	-105*
Nc1c(-c2ccccc2)cnn1-c1cccc(Cl)c1	-144*
CCN(CC)c1ccc(NC(=O)Nc2ccccc2)cc1	-137*
COc1ccc(-n2ncc3c(NCc4cccnc4)ncnc32)cc1	-149*
Cc1ccc(NC(=O)C(=O)Nc2ccc(C)cn2)nc1	-66*
O=C(OCc1nc2ccccc2s1)C1CCN(C2=NS(=O)(=O)c3ccccc32)CC1	-98*
O=C(O)c1cc(N/N=C/C=C/c2ccccc2)ccc1Cl	-179*
COc1ccc(/C=C(\C#N)C(=O)OCC(=O)Nc2ccc(-c3nc4ccc(C)cc4s3)cc2)cc1	-70*
O=C(Nc1ccc2cn[nH]c2c1)c1ccc(Cl)c(S(=O)(=O)N2CCOCC2)c1	-200*
Cc1cc(SCC(=O)c2ccccc2)n2ncc(-c3ccccc3)c2n1	-138*
COc1cc(SC)ccc1C(=O)Nc1ccc(Br)cn1	101
O=C(Nc1ccccc1)Nc1cccc(Cl)c1Cl	-237*
COc1ccccc1CNC(=O)CSc1ccccc1	-100*
CCOc1ccc(NC(=S)NC(=O)/C=C/c2ccco2)cc1	-91*
Cc1ccc(NC(=O)/C(C#N)=C(\N)C(Cl)(Cl)Cl)nc1	-68*
Clc1ccc(-c2ncc3ccccn23)cc1	-104*
O=C(CSCc1ccco1)c1cccs1	-174*
O=[N+]([O-])c1ccc2nc(/C=C/c3ccc(Cl)cc3)[nH]c2c1	-151*
COc1ccccc1/C=C/C=N/Nc1cccc(C(=O)O)c1	-119*
COc1ccc2[nH]c3c(NCCCOC(C)C)ncnc3c2c1	-138*
Cc1nc(-c2ccc3c(c2)OCCO3)cs1	-122*
SMILES	aSyn UTR act
CC(C)C[C@@H](CSc1ccc(Br)cc1)N1CCN(CC(C)C)CCC1=O	-148*
CN1C/C(=C\c2ccc(N3CCOCC3)cc2)C(=O)/C(=C/c2ccc(N3CCOCC3)cc2)C1	-427*
COC(=O)c1ccc(N/C=C\C(=O)c2ccc3c(c2)OCO3)cc1	-133*
CC(O)CN=c1cc(-c2ccccc2)oc2ccc(Cl)cc12 (stereo unspecified)	-239*
FC(F)Oc1ccc(NC(=S)NC2CCCCCCC2)cc1	-93*
O=C1NC(c2ccccc2Cl)=N/C1=C/c1ccco1	-142*
COc1cc(/C=C/c2nnc3c4ccccc4ncn23)cc(OC)c1OC	-80*
N/C(=N\OC(=O)c1ccc(Cl)cc1)c1ccc(Cl)cc1	-122*
O=C(NCCC1=CCCCC1)Nc1ccc2nsnc2c1	-110*
O=C(NCCc1ccccc1)C(=O)NCC1CCCO1 (stereo unspecified)	-64*
Cc1cc(N/N=C/c2c(O)ccc3ccccc23)nc(-c2ccccc2O)n1	72

Screening data as filed in PubChem.
